# Shown are actives, neighbours in structure and some others; about 21% of the full set was active somewhere.
# DT40 TDP1 CPT – growth inhibition of DT40 Tdp1-/-;hTDP1 cells with camptothecin (screen for TDP1 inhibitors); chicken DT40 Tdp1-/-;hTDP1 cells + 20 nM CPT, ATP luminescence, 48 h; Potency, µM (doses to about 46.2 µM), inactives show at the top dose activity change, negative = growth inhibition, actives largely listed as inhibitors; hit rate 12% among 420,000; further: potency means the concentration at half of the fitted maximal effect; nearly all actives have a fitted effect of over 55% in size
#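 Chicken DT40 Tdp1-/- cells complemented with human TDP1, 400 cells/well, exposed to compounds plus 20 nM camptothecin for at least 48 h at 37 C; viability read as ATP content by CellTiter-Glo luminescence.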
# IL-1B inflam inh – inhibitors of inflammasome signaling (IL-1 beta secretion). activity change, % at 57.5 µM. hit rate 4.7% among 360,000. THP-1 LPS/ATP IL-1B secretion, AlphaLISA, 16 h; stronger effect = lower value; in the data active means activity change below about -50%; inconclusive means mostly about -30% to -49%
#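 Secreted IL-1B measured by AlphaLISA bead assay after 16 h compound exposure of THP-1 cells; compounds (final up to 57.5 uM) added 1 h before LPS (250 ng/mL) and ATP (1.25 mM) stimulation; lower signal means less secretion.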
# Gal4-VP16 FLuc – Gal4-VP16 reporter inhibition counter-screen; Drosophila S2 Gal4-VP16 UAS-luciferase, luminescence, 20 h; Potency, µM (doses to about 53.6 µM), for the others: top-dose activity, negative = inhibition, usual class: inhibitors; hit rate 3.5% among 310,000; AID 2546;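 further: Gal4-VP16 expression switched on by copper sulfate through the metallothionein promoter; potency means the concentration at half of the fitted maximal effect; nearly all actives have a fitted effect of over 50% in size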
# RORgamma inh – blocks mouse ROR gamma transcriptional activity; Drosophila S2 Gal4-RORgamma UAS-luciferase reporter, 20 h; Potency, µM (titrated, usually from 53.6 µM), for inactives: at the top dose activity change, negative = inhibition, usual class: inhibitors; hit rate 5.4% among 310,000; further: potency means the concentration at half of the fitted maximal effect; nearly all actives have a fitted effect of over 60% in size
# Target sequence (P51450 whole entry, looked up, the tested form may be a part): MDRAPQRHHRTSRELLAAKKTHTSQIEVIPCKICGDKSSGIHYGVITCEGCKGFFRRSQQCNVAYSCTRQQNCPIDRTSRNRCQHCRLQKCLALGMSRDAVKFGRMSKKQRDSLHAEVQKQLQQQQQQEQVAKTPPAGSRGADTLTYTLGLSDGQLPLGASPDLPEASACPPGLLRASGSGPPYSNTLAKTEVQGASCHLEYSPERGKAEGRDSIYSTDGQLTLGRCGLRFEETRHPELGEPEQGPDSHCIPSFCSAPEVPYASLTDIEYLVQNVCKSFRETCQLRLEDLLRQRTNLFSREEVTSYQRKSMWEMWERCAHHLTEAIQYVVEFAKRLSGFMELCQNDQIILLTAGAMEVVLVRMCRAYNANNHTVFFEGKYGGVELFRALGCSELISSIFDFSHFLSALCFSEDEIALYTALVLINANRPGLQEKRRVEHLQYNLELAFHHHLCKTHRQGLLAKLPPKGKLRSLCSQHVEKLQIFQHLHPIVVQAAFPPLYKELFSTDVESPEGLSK
#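 Drosophila Schneider cells stably carrying a metallothionein-driven Gal4 DBD–ROR gamma fusion and a UAS-Photinus luciferase reporter were exposed to compound for 1 hr, then induced with copper sulfate (700 uM final) for 20 hr at ambient temperature before luminescence reading.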
# DT40 TDP1 no CPT – qHTS for Inhibitors of human tyrosyl-DNA phosphodiesterase 1 (TDP1): qHTS in cells in absence of CPT; DT40 Tdp1-/- hTDP1 cells, no CPT, ATP luminescence, 48 h; Potency, µM (highest dose often 46.2 µM), for inactives: at the top dose activity change, negative = growth inhibition, actives largely listed as inhibitors; hit rate 15% among 420,000; further: potency means the concentration at half of the fitted maximal effect; nearly all actives have a fitted effect of over 55% in size
#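 Stably hTDP1-transfected Tdp1-null chicken DT40 cells were treated with library compounds minus camptothecin and grown for at least 48 hr at 37 °C, after which cellular ATP was quantified by luminescence.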
# ELG1 DNA repair – ELG1-dependent DNA repair inhibition; Potency, µM (series often up to 46.1 µM), for inactives: at the top dose activity change, negative = inhibition, most hits filed as inhibitors; HEK293T ELG1-luciferase reporter, luminescence, 16 h; DNA damage induced by 5-fluorouridine; hit rate 2.3% among 330,000; further: potency means the concentration at half of the fitted maximal effect; nearly all actives have a fitted effect of over 55% in size
#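 Step one: seed 2,000 cells per well. Step two: pin-transfer compound or DMSO alongside 5-fluorouridine. Step three: incubate 16 hr, 37 °C, 5% CO2. Step four: add ONE-Glo, wait 30 min, read luminescence.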
# Numbers without * were called inactive; u = inconclusive; x = not tested or not shown; [ ] = another dose, or the depositor's remark. Unless noted, the call rests on the fitted dose curve; in most records, active means well fitted curve in the direction sought with a large enough effect; inconclusive means small, poorly fitted or top-dose-only effect, or another doubt; inactive means no such curve, though single readings can be large; an effect the other way counts as inactive or inconclusive. On the % scale 0 is the no-effect control and ±100 the full control effect.
SMILES,DT40 TDP1 CPT,IL-1B inflam inh,Gal4-VP16 FLuc,RORgamma inh,DT40 TDP1 no CPT,ELG1 DNA repair
Nc1ccn([C@@H]2O[C@H](CNC(=O)[C@@H](N)CSCc3ccccc3)[C@@H](O)[C@H]2O)c(=O)n1,-17.4%,13.1,x,x,-16.6%,x
Cc1ccccc1OC(=O)CSc1nnc(-c2ccc3c(c2)OCO3)o1,-2.2%,x,x,x,-19.9%,x
O=C(c1ccc(Cn2c(=O)[nH]c3ccsc3c2=O)cc1)N1CCN(c2ccccc2)CC1,u,u,2.6%,u,u,u
CCOc1ccccc1C(=O)NC(C(=O)OCn1nnc2ccccc2c1=O)C(C)C (centres undefined),u,10.1,x,x,25.9µM*,x
O=C(c1cnccn1)N1CCC2(CC1)CN(c1ccccn1)C2,1.8%,x,8.8%,-22.5%,-0.4%,x
CCOc1ccc(NC(=S)Nc2cc(OC)c(Cl)cc2OC)cc1,14.6µM*,10.8,22.4µM*,10µM*,u,u
COc1ccc(CNC(=O)Nc2ccc3c(c2)N(C)C(=O)c2ccccc2S3)cc1,u,x,x,x,20.6µM*,x
CCC(=O)Oc1ccc(C2Nc3ccccc3-c3nnc(SC)nc3O2)cc1 (centres undefined),-7.3%,x,x,x,-23.2%,x
COc1ccc(NC(=S)N2CCC(c3nc4ccccc4o3)CC2)c(OC)c1,u,-0.9,3.2%,-17.9%,0.0%,9.5%
NC1=NC[C@H](c2ccccc2)N1CCc1cccc(F)c1,16.4µM*,0.0,3.3%,-13.4%,13µM*,-2.5%
CC(N)COC(=O)C(CCCCN)NC(=O)Cc1c(-c2ccc3ccccc3c2)[nH]c2c1ccc1ccccc12 (centres undefined),x,x,-8.2%,11.0%,x,x
CCc1ccc(NC(=O)C(C)OC(=O)c2ccc(NS(=O)(=O)c3ccc(C)c([N+](=O)[O-])c3)cc2)cc1 (centres undefined),u,-76.7*,-3.5%,u,u,u
CCC(Oc1ccccc1)C(=O)N(Cc1ccccc1)c1ccccn1 (centres undefined),u,0.0,u,-8.2%,16.4µM*,-1.3%
COc1ccc(S(=O)(=O)N2CCOCC2)cc1NC(=O)c1c(C)noc1C,6.6%,2.5,x,x,0.1%,x
COc1cccc(Cn2c(=O)n(-c3cccc(Cl)c3)c(=O)c3c4c(sc32)CN(C(C)=O)CC4)c1,u,x,x,x,18.4µM*,x
CC(C)CCNC(=O)c1cccc(S(=O)(=O)N2CCc3ccccc32)c1,14.6µM*,15.7,1.5%,12.4%,u,-18.4%
O=C(O)C(O)C(O)(Cc1ccc(O)cc1)C(=O)O (centres undefined),16.1%[9.04 µM],x,u,-6.1%,-14.4%[9.04 µM],x
COC(CNC(=O)c1ccc(Cn2c(=S)[nH]c3cc4c(cc3c2=O)OCO4)cc1)OC,-11.6%,23.8,1.2%,-0.5%,u,3.7%
CCn1c(CC(=O)Nc2ccccc2C)nnc1SCC(=O)NC1CCCC1,5.6%,-9.1,-7.6%,-22.4%,-15.8%,3.0%
C/C(=N\NC(=O)CCc1ccccc1)C1C(=O)c2ccccc2C1=O,1.64µM*,39.8,2µM*,0.562µM*,2.59µM*,u
COC1C(CO)OC(n2c3c(Cl)cccc3c3c4c(c5c6cccc(Cl)c6[nH]c5c32)C(=O)NC4=O)C(O)C1O (centres undefined),0.517µM*,-63.1*,x,x,2.59µM*,x
CCn1cc([N+](=O)[O-])c(C(=O)N2N=C(c3ccc(OC)cc3OC)CC2c2ccccc2O)n1 (centres undefined),u,-2.1,-9.8%,-18.2%,14.6µM*,u
C[C@@H]1CCCCO[C@@H](CN(C)S(=O)(=O)c2cn(C)cn2)[C@@H](C)CN([C@H](C)CO)C(=O)c2cc(NC(=O)Nc3ccc(C(F)(F)F)cc3)ccc2O1,-10.4%,-6.9,x,x,-14.8%,x
O=C(NCCc1ccccc1)/C(=C/c1ccco1)c1ccccc1,25.9µM*,-9.4,u,19.5%,u,-2.6%
COc1cccc2cc(C(=O)CC3(O)C(=O)N(Cc4ccccc4)c4ccccc43)c(=O)oc12 (centres undefined),13µM*,3.6,-1.7%,1.7%,6.51µM*,-11.0%
SMILES,DT40 TDP1 CPT,IL-1B inflam inh,Gal4-VP16 FLuc,RORgamma inh,DT40 TDP1 no CPT,ELG1 DNA repair
CCc1nc2c(OCc3cc(Cl)cc(Cl)c3)cccn2c1N(C)C(=O)Nc1ccccc1OC,23.1µM*,0.0,x,x,u,x
COc1ccc(CCN=C(NS(=O)(=O)c2ccccc2)c2ccccc2)cc1OC,14.0%,4.6,-1.0%,6.9%,-3.9%,-11.6%
CN(C)c1ncnc2c1ncn2[C@H]1CN(Cc2ccncc2)C[C@@H](CO)O1,-26.6%,27.8,x,x,u,x
CCOc1cc(C)cc2oc(=O)cc(-c3ccccc3)c12,13µM*,31.9,-4.2%,-2.1%,20.6µM*,-13.8%
O=C(NNC(=S)NC(=O)c1ccco1)c1ccc(F)cc1,u,79.4,-6.2%,-9.4%,u,u
COc1ccc(C(C(=O)NC(C)(C)C)n2c(=O)c(-c3cc4ccccc4[nH]3)nc3ccccc32)cc1 (centres undefined),u,-7.0,x,x,u,x
COc1ccc(CNC(=S)Nc2ccccc2Cl)cc1,-12.2%,0.0,u,17.8µM*,-12.1%,7.2%
CCNC(=O)C1(C)CCN1C(=O)CCc1cccc(Cl)c1 (centres undefined),-34.5%,34.1,x,x,-27.5%,x
O=C(OCc1ccccc1F)c1ccc(-c2nnn(Cc3ccccc3)n2)cc1,u,x,x,x,-19.2%,x
CC(C)CNC(=O)C(=O)NC1CCCC1,2.4%,-8.3,x,x,9.6%,x
Cc1ncc(CO)c2c1Oc1nc(-c3ccc(Cl)cc3)nc(SCC(=O)N3CCCCC3)c1C2,u,x,x,x,16.4µM*,x
CC(=O)N1CCN(c2ccc(NC(=O)c3ccc(Cl)cc3)cc2)CC1,4.5%,-2.6,2.2%,4.3%,-17.9%,-2.1%
C=C1C=C(C(F)F)n2ncc(C(=O)N3CCN(c4ccccc4)CC3)c2N1,11.2µM*,x,x,x,u,x
CC(NC(=O)c1cccs1)c1nnc(SCc2ccc(Cl)cc2Cl)n1C (centres undefined),u,-10.7,1.4%,26.7%,16.4µM*,-9.2%
O=C(NNc1nc2c(F)cccc2s1)c1cc(=O)c2ccccc2o1,u,0.0,u,10µM*,u,u
O=C(CCC(=O)N1CCSc2ccccc21)NCc1ccc(Cl)cc1,-24.0%,-17.9,-7.6%,4.8%,-19.8%,10.8%
Cc1cc(/C=C(\C#N)C(=O)N2CCCCC2)cc(C)c1O,18.4µM*,-4.9,u,-27.9%,25.9µM*,-8.3%
